Test results from PubChem BioAssay (NCI).
Compounds without any hit were thinned out: in the full panel of roughly 79,000, 15% have a hit. Calls of active or inactive are those of the source. Cut-off read from the data, not from the text of the source: active = growth inhibition above about 70%; inactive = the rest.

What was measured:
[1] = NCI Yeast Anticancer Drug Screen. Data for the mec2-1 strain (AID 157); conditions: S. cerevisiae mec2-1 strain, stronger effect = higher value
In short: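 Mutant yeast (mec2-1) grown with compound; growth inhibition relative to vehicle control reported.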

[2] = NCI Yeast Anticancer Drug Screen. Data for the rad14 strain (AID 159);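 note: 0% = growth of vehicle-treated control cultures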; conditions: S. cerevisiae rad14 strain growth inhibition, stronger effect = higher value
In short: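 Screen for anticancer potential: a yeast strain altered in DNA damage repair is grown with compound, and reduced growth is quantified against vehicle controls.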

[3] = NCI Yeast Anticancer Drug Screen. Data for the sgs1 mgt1 strain (AID 161);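 note: 0% = growth of cultures given vehicle only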; conditions: S. cerevisiae sgs1 mgt1 strain, stronger effect = higher value
In short: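 This yeast growth screen uses a strain with defined DNA-repair lesions; compound-treated growth is compared with vehicle-treated growth.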

[4] = NCI Yeast Anticancer Drug Screen. Data for the CLN2oe strain (AID 163);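 note: 0% = growth of vehicle-only control cultures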; conditions: S. cerevisiae CLN2oe strain, stronger effect = higher value
In short: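 Compounds are applied to yeast harbouring a defined cell-cycle control change; reduced growth compared with vehicle-treated controls gives the value.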

[5] = NCI Yeast Anticancer Drug Screen. Data for the cln2 rad14 strain (AID 165);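 note: 0% = growth equal to vehicle treated cultures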; conditions: S. cerevisiae cln2 rad14 strain, stronger effect = higher value
In short: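 Readout is yeast growth inhibition versus vehicle-treated controls, using a strain with cln2 and rad14 alterations exposed to compound.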

[6] = NCI Yeast Anticancer Drug Screen. Data for the wt2 strain (AID 169);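 note: 0% = growth of vehicle-treated yeast cultures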; conditions: S. cerevisiae wt2 strain growth inhibition, stronger effect = higher value
In short: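 Against vehicle-treated controls, the growth of yeast exposed to each compound was compared, and the inhibition was recorded.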

[7] = NCI Yeast Anticancer Drug Screen. Data for the mlh1 strain (AID 171);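 note: 0% = growth of vehicle-treated control cultures of the same strain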; conditions: S. cerevisiae mlh1 strain growth inhibition, stronger effect = higher value
In short: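 Measured: yeast growth. Reference: vehicle-treated controls. Organism: strain with a defined alteration affecting DNA damage repair or cell cycle control, treated with compound.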

[8] = NCI Yeast Anticancer Drug Screen. Data for the sgs1 strain (AID 173);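 note: 0% = growth of vehicle-only control cultures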; conditions: S. cerevisiae sgs1 mutant, stronger effect = higher value
In short: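 Each compound was added to cultures of the altered yeast strain. Growth was recorded, and inhibition was derived by comparison with vehicle controls.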

[9] = NCI Yeast Anticancer Drug Screen. Data for the mlh1 rad18 strain (AID 175); conditions: S. cerevisiae mlh1 rad18 strain growth inhibition, stronger effect = higher value
In short: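 Genetically defined yeast (DNA repair-deficient) exposed to compounds; growth inhibition determined relative to vehicle.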

[10] = NCI Yeast Anticancer Drug Screen. Data for the rad18 strain (AID 177); conditions: S. cerevisiae rad18 mutant growth inhibition, stronger effect = higher value
In short: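 Vehicle-treated cultures served as the baseline for scoring compound-induced growth inhibition in DNA-repair-mutant yeast.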

[11] = NCI Yeast Anticancer Drug Screen. Data for the rad52 strain (AID 147);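 note: 0% = growth of vehicle-treated control cultures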; conditions: S. cerevisiae rad52 mutant growth inhibition, stronger effect = higher value
In short: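 The repair-mutant yeast strain was incubated with compounds, then growth was read and inhibition derived relative to vehicle.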

[12] = NCI Yeast Anticancer Drug Screen. Data for the wt1 strain (AID 149);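 note: 0% = growth of vehicle-treated wt1 cultures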; conditions: S. cerevisiae wt1 strain (SPY 50644) growth inhibition, stronger effect = higher value
In short: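 Using yeast strain wt1, compound-induced growth inhibition was determined against vehicle-treated cultures.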

[13] = NCI Yeast Anticancer Drug Screen. Data for the rad50EPP+ strain (AID 151);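 note: 0% = growth of vehicle-treated control cultures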; conditions: S. cerevisiae rad50 mutant strain, stronger effect = higher value
In short: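 Vehicle-normalised growth inhibition; rad50EPP+ yeast strain, altered in DNA damage repair, compound-treated.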

[14] = NCI Yeast Anticancer Drug Screen. Data for the mgt1 strain (AID 153); conditions: S. cerevisiae mgt1 mutant growth inhibition, stronger effect = higher value
In short: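 Vehicle-normalized growth inhibition is determined in mgt1 yeast, a strain selected for a defined alteration in DNA repair or cell cycle control.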

[15] = NCI Yeast Anticancer Drug Screen. Data for the rad50 strain (AID 155);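 note: 0% = growth of vehicle-only cultures of the same strain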; conditions: S. cerevisiae rad50 strain growth inhibition, stronger effect = higher value
In short: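 Relative growth inhibition (compound vs vehicle) was measured in yeast with a defined repair-gene alteration.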

[16] = NCI Yeast Anticancer Drug Screen. Data for the bub3 strain (AID 167); conditions: S. cerevisiae bub3 mutant strain, stronger effect = higher value
In short: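 Screening used yeast with an engineered genetic alteration affecting cell cycle control. Compound-exposed cultures were compared with vehicle cultures, and reduced growth was taken as inhibition.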

[17] = at 5.0 µM (retest, dose inferred, filed as 0.5)
[18] = at 50.0 µM (retest, dose inferred, filed as 5.0)

Measured: growth inhibition

O=S(=O)(O)c1ccc(Cl)cc1.[Cd]
active: [2]; at 33.0 µM 71% | [2]; at 100.0 µM 86% | [7]; at 100.0 µM 82%
inactive: [1]; [17] 6% | [1]; at 11.0 µM 14% | [1]; at 33.0 µM 25% | [1]; [18] 46% | [1]; at 50.0 µM 39.4% | [1]; at 100.0 µM 37% | [2]; at 1.2 µM -2% | [2]; at 3.7 µM 18% | [2]; at 11.0 µM 48% | [3]; [17] 23% | [3]; [18] 53% | [3]; at 50.0 µM 50.5% | [4]; at 1.2 µM -18% | [4]; at 3.7 µM -17% | [4]; at 11.0 µM -6% | [4]; at 33.0 µM 8% | [4]; at 100.0 µM 20% | [5]; [17] 8% | [5]; [18] 11% | [5]; at 50.0 µM 21.4% | [6]; at 1.2 µM 2% | [6]; at 3.7 µM 11% | [6]; at 11.0 µM 20% | [6]; at 33.0 µM 32% | [6]; at 100.0 µM 44% | [7]; at 1.2 µM -1% | [7]; at 3.7 µM 7% | [7]; at 11.0 µM 17% | [7]; at 33.0 µM 50% | [8]; at 1.2 µM 2% | [8]; at 3.7 µM 10% | [8]; at 11.0 µM 17% | [8]; at 33.0 µM 29% | [8]; at 100.0 µM 44% | [9]; [17] 24% | [9]; [18] 47% | [9]; at 50.0 µM 59% | [10]; at 1.2 µM 0% | [10]; at 3.7 µM 8% | [10]; at 11.0 µM 23% | [10]; at 33.0 µM 44% | [10]; at 100.0 µM 51%

CCCCN(CCCC)CC(C(C)=O)C(c1ccccc1)c1c(O)c2ccccc2oc1=O (stereo unspecified)
active: [15]; at 50.0 µM 71.3% | [3]; at 50.0 µM 84.2% | [5]; at 50.0 µM 81.5% | [16]; at 50.0 µM 74.5% | [9]; at 50.0 µM 76.8%
inactive: [11]; at 1.2 µM 2% | [11]; at 3.7 µM 3% | [11]; at 11.0 µM 2% | [11]; at 33.0 µM 3% | [11]; at 100.0 µM 2% | [12]; at 1.2 µM 0% | [12]; at 3.7 µM -1% | [12]; at 11.0 µM -1% | [12]; at 33.0 µM -3% | [12]; at 100.0 µM -4% | [13]; at 1.2 µM -7% | [13]; at 3.7 µM -5% | [13]; at 11.0 µM -6% | [13]; at 33.0 µM -8% | [13]; at 100.0 µM -3% | [14]; at 1.2 µM 1% | [14]; at 3.7 µM 2% | [14]; at 11.0 µM 3% | [14]; at 33.0 µM 0% | [14]; at 100.0 µM -1% | [15]; at 1.2 µM 2% | [15]; at 3.7 µM 2% | [15]; [17] 22% | [15]; at 11.0 µM 4% | [15]; at 33.0 µM 3% | [15]; [18] 22% | [15]; at 100.0 µM 1% | [1]; at 1.2 µM 3% | [1]; at 3.7 µM 2% | [1]; [17] 25% | [1]; at 11.0 µM -1% | [1]; at 33.0 µM -1% | [1]; [18] 25% | [1]; at 50.0 µM 69.6% | [1]; at 100.0 µM 5% | [2]; at 1.2 µM 5% | [2]; at 3.7 µM 3% | [2]; at 11.0 µM 2% | [2]; at 33.0 µM -2% | [2]; at 100.0 µM -24% | [3]; [17] 10% | [3]; [18] 10% | [4]; at 1.2 µM 1% | [4]; at 3.7 µM 6% | [4]; at 11.0 µM 5% | [4]; at 33.0 µM -2% | [4]; at 100.0 µM -3% | [5]; [17] 51% | [5]; [18] 51% | [16]; at 1.2 µM 4% | [16]; at 3.7 µM 2% | [16]; [17] 4% | [16]; at 11.0 µM 15% | [16]; at 33.0 µM 22% | [16]; [18] 4% | [16]; at 100.0 µM 6% | [6]; at 1.2 µM 0% | [6]; at 3.7 µM -1% | [6]; at 11.0 µM 0% | [6]; at 33.0 µM -1% | [6]; at 100.0 µM 4% | [7]; at 1.2 µM 0% | [7]; at 3.7 µM -2% | [7]; at 11.0 µM -2% | [7]; at 33.0 µM 1% | [7]; at 100.0 µM -28% | [9]; [17] 22% | [9]; [18] 22% | [10]; at 1.2 µM -3% | [10]; at 3.7 µM -9% | [10]; at 11.0 µM -10% | [10]; at 33.0 µM -12% | [10]; at 100.0 µM -8%

COc1cc(O)c2c(O)c3c(c4c2c1[C@]1(C4)C(C)=CCCC1(C)C)[C@H](O)[C@@]1(O)CC(=O)C(C(N)=O)=C(O)[C@@]1(O)C3=O
active: [11]; at 3.7 µM 92% | [11]; at 11.0 µM 98% | [11]; at 33.0 µM 98% | [11]; at 100.0 µM 95% | [12]; at 11.0 µM 98% | [12]; at 33.0 µM 97% | [12]; at 100.0 µM 93% | [13]; at 11.0 µM 97% | [13]; at 33.0 µM 96% | [13]; at 100.0 µM 89% | [14]; at 3.7 µM 94% | [14]; at 11.0 µM 99% | [14]; at 33.0 µM 98% | [14]; at 100.0 µM 93% | [15]; at 3.7 µM 87% | [15]; at 11.0 µM 97% | [15]; at 33.0 µM 96% | [15]; [18] 97% | [15]; at 50.0 µM 97% | [15]; at 100.0 µM 92% | [1]; at 3.7 µM 87% | [1]; [17] 83% | [1]; at 11.0 µM 98% | [1]; at 33.0 µM 98% | [1]; [18] 98% | [1]; at 50.0 µM 98.7% | [1]; at 100.0 µM 94% | [2]; at 11.0 µM 97% | [2]; at 33.0 µM 97% | [2]; at 100.0 µM 93% | [3]; [18] 98% | [3]; at 50.0 µM 98.7% | [4]; at 3.7 µM 94% | [4]; at 11.0 µM 98% | [4]; at 33.0 µM 97% | [4]; at 100.0 µM 93% | [5]; [18] 98% | [5]; at 50.0 µM 98.1% | [16]; at 3.7 µM 77% | [16]; at 11.0 µM 98% | [16]; at 33.0 µM 97% | [16]; [18] 98% | [16]; at 50.0 µM 98.2% | [16]; at 100.0 µM 94% | [6]; at 11.0 µM 97% | [6]; at 33.0 µM 96% | [6]; at 100.0 µM 95% | [7]; at 11.0 µM 97% | [7]; at 33.0 µM 97% | [7]; at 100.0 µM 95% | [9]; [18] 97% | [9]; at 50.0 µM 96.8% | [10]; at 3.7 µM 85% | [10]; at 11.0 µM 97% | [10]; at 33.0 µM 97% | [10]; at 100.0 µM 95%
inactive: [11]; at 1.2 µM -1% | [12]; at 1.2 µM -16% | [12]; at 3.7 µM 56% | [13]; at 1.2 µM -52% | [13]; at 3.7 µM 60% | [14]; at 1.2 µM -16% | [15]; at 1.2 µM -37% | [15]; [17] 2% | [1]; at 1.2 µM -36% | [2]; at 1.2 µM -57% | [2]; at 3.7 µM 50% | [3]; [17] 21% | [4]; at 1.2 µM -6% | [5]; [17] 1% | [16]; at 1.2 µM -1% | [16]; [17] -7% | [6]; at 1.2 µM -30% | [6]; at 3.7 µM -16% | [7]; at 1.2 µM -21% | [7]; at 3.7 µM 67% | [9]; [17] -5% | [10]; at 1.2 µM -21%
